Compound activity deposited in PubChem BioAssay by Broad Institute.
Not all results are given here.
aSyn UTR act: Activators via SNCA 5'UTR binding, MLPCN; alpha-synuclein 5'UTR reporter, activators screen; activity score, % (tested at 7.5 µM), hits read low; actives 7.1% (n = 300,000); in the data active means activity score below about -60%
* marks the source's active call; other numbers are inactive results.

SMILES	aSyn UTR act
Cc1c(C(=O)Nc2ccccc2)sc2nc[nH]c(=O)c12	-72.0*
O=C(O)c1ccc(NC(=S)NC2CCCCC2)cc1	-65.4*
CCOc1cc(/C=C/C(=O)c2ccc3c(c2)OCCO3)ccc1OCC(=O)N(C)C	-185.1*
Cc1ccc(-c2nc(NC(=O)c3nn(C)cc3[N+](=O)[O-])sc2C)cc1	99.4
COC(=O)c1ccc(N)nc1	-78.7*
O=c1c2ccccc2nnn1CSc1ccc2c(c1)OCCO2	-144.9*
FC(F)(F)c1cc(-c2ccco2)nc(NCCc2ccccc2)n1	-92.2*
CN(C)c1ccc(-c2nc3ccccc3n2C)cc1	60.8
CC(=O)c1c(C)[nH]c(C(=O)Nc2ccc(F)cc2F)c1C	-111.4*
CN1/C(=C/C(=O)c2nc(S(C)(=O)=O)ncc2Cl)C(C)(C)c2ccccc21	57.1
c1ccc(OCCOc2cccc3cccnc23)cc1	-93.6*
Clc1ccc(/C=N/NC2=Nc3cccc4cccc2c34)cc1	-190.6*
COCOc1ccc(-c2cc(=O)c3c(O)cc(OCOC)cc3o2)cc1	-127.4*
CCOC(=O)c1sc(NC(=O)CSc2nccn2C)nc1C	-111.9*
COc1ccc(OCC(=O)C2CC2)c(C#N)c1	-77.7*
N#Cc1c(-c2ccc(Cl)cc2)ccn2nc(C3CCCCC3)nc12	-164.1*
CCOc1ccc2nc(NC(=O)C3(C)CC3(Br)Br)sc2c1 (stereo unspecified)	-128.0*
COc1ccc(S(=O)(=O)Nc2cc3c(C(C)=O)c(C)oc3c3ccccc23)cc1	81.9
CC(C)COc1ccc(-c2cc(C(=O)NN)[nH]n2)cc1	-83.0*
COc1ccccc1C(=O)Nc1nsc(-c2ccccc2)n1	-152.4*
CCOc1ccc(C(=O)c2cc([N+](=O)[O-])ccc2N2CCOCC2)cc1	79.1
CC(=O)Nc1ncnc2c1c(-c1ccc(Cl)cc1)nn2C(C)(C)C	52.6
C=CCNC(=O)c1cc2c(=O)n3ccccc3nc2s1	-218.5*
CC(=O)c1c(C)[nH]c(C(=O)Nc2nccs2)c1C	-134.8*
COC(=O)Cc1ccc(NC(=O)c2cccs2)cc1	-159.0*
SMILES	aSyn UTR act
N/C(=N\OC(=O)c1ccccc1Br)c1ccc([N+](=O)[O-])cc1	-103.4*
CC(C)(C)c1ccc(OCCCC(=O)Nc2ccc(S(N)(=O)=O)cc2)cc1	-146.4*
C/C(=N\NC(=O)c1ccc(Cl)cc1)c1cccnc1	-91.6*
O/N=C/c1ccn(-c2ccc(Br)cc2)c1	-84.1*
Cc1ccc(S(=O)(=O)n2nc(-c3ccco3)nc2SCc2ccccc2)cc1	-73.6*
Nn1c(CSc2ccccn2)nc2ccccc2c1=O	-123.0*
O=C(Nc1ccc2ncccc2c1)c1cc(Cl)ccc1Cl	-80.3*
CCOc1ccc(NC(=O)c2ccccc2O)cc1	-66.3*
COc1ccc(CCNC(=O)c2cc(COc3c(C)cccc3C)on2)c(OC)c1	-91.2*
N/C(=N\OC(=O)COc1ccc(Cl)cc1Cl)c1cccnc1	-146.3*
O=S(=O)(/N=C(/Nc1ccccn1)c1ccc(Cl)cc1)c1ccc(Cl)cc1	-91.3*
CN(C)CCCNC(=O)c1ccc(-c2nc(-c3ccc(Cl)cc3)cs2)cc1	117.6
C/C(=N\O)c1ccc2c3c([nH]c2c1)CCCC3	-79.8*
Cc1cnc(Nc2nc3ccccc3o2)nc1C(=O)Nc1cccc(C(F)(F)F)c1	-66.5*
CCCCCn1cnc2sc(-c3ccccc3)cc2c1=O	-298.6*
Cc1cccc(OCc2nc3ccccc3n2C)c1	-140.3*
COC(=O)c1ccc(N)c(N=CC2=C(O)CC(C)(C)CC2=O)c1	-171.9*
COc1nc(N/N=C/c2ccc(-c3ccccc3[N+](=O)[O-])o2)nc(N2CCOCC2)n1	-105.1*
CCCS(=O)(=O)c1cnc(C2COc3ccccc3O2)nc1N (stereo unspecified)	67.8
CSc1n[nH]c(-c2ccc(C(F)(F)F)cc2)n1	-68.1*
O=C(CN1C(=O)NC2(CCCCCC2)C1=O)c1ccc2c(c1)OCCO2	-154.3*
Cc1cc(Cl)ccc1OCCCC(=O)N1CCOCC1	-94.8*
O=C(COc1ccc(F)cc1)c1ccc2c(c1)CCCC2	-133.5*
O=C(N/N=C1/CC2C=CCC12)c1ccc(Br)o1 (stereo unspecified)	-83.1*
CN(C)/C=C/C(=O)c1cnc(-c2ccccc2)s1	-116.1*
SMILES	aSyn UTR act
CC1(C)Cc2c(c(N3CCOCC3)nc3sc4c(NCc5ccccc5)nnnc4c23)CS1	68.2
COc1ncccc1-c1nnn(-c2ccc(C)cc2)n1	-160.6*
Cc1nc(Nc2nc3c(c(=O)[nH]2)CCC3)nc2ccccc12	125.6
CC(C(=O)N(C)C1CCS(=O)(=O)C1)N1C(=O)/C(=C/c2cccs2)SC1=S (stereo unspecified)	-83.3*
CSc1ccc(CNc2ccccn2)cc1	-99.5*
N#C/C(=C\c1cccs1)C(=O)Nc1ccccn1	-74.7*
COc1ccccc1NC(=O)c1c(O)c2ccccc2[nH]c1=O	-76.3*
OC1(c2ccc(Cl)cc2)CCN(Cc2cn[nH]c2-c2ccc(F)cc2)CC1	60.8
O=C(NC(=S)Nc1cnc2ccccc2c1)c1ccccc1	-171.1*
O=C(COc1ccc(F)c(Cl)c1)c1ccc[nH]1	-70.8*
O=C1c2ccccc2-c2nc3ccccc3nc21	-181.9*
COc1cccc(C(=O)Nc2ccc3c(c2)OCO3)c1OC	-128.1*
CC(C)Sc1nc2ccc(N3C(=O)C4CCCCC4C3=O)cc2s1 (stereo unspecified)	-126.5*
Cc1cc(C)c2c(NC(=O)CCl)nn(C)c2n1	-65.3*
O=C(Nc1nc2ccc(F)cc2s1)c1cccs1	-222.9*
Cc1cc(Cl)ccc1OCC(=O)Nc1cccnc1	-107.6*
OCCN1CCN(CC/C=C2/c3ccccc3CSc3ccccc32)CC1	103.5
CC(=O)c1ccc(N2CCN(C(=O)c3ccc(Cn4c(=S)[nH]c5ccc(N6CCOCC6)cc5c4=O)cc3)CC2)cc1	-71.7*
O=C(Nc1ccc2c(c1)OCO2)N1CCN(S(=O)(=O)c2ccc(Cl)cc2)CC1	-67.8*
Cc1ccc(NCC(=O)c2ccc([N+](=O)[O-])cc2)cc1	-114.8*
c1cnc2c(SCc3ccc(-c4nnco4)cc3)cccc2c1	-82.2*
O=c1c2ccccc2ncn1-c1ccc2c(c1)OCCO2	-110.7*
CN(C)CCCN(C(=O)c1ccc2c(c1)CCCC2)c1nc2c(F)cccc2s1	-157.2*
COc1ccc2c(c1)c1nnc(SC)nc1n2C	-68.2*
O=C(Nc1cccc(-c2cnc3ccccc3n2)c1)c1ccco1	-80.0*
SMILES	aSyn UTR act
COc1ccc(C2CC(c3ccc4ccccc4c3)=NN2C(=O)COC(=O)C2CCC(=O)N2)cc1 (stereo unspecified)	-151.9*
CC(=O)c1ccc(S(=O)(=O)N2CCCC2)cc1	-84.1*
Cn1nc(-c2ccc(Cl)cc2)c2cc(C(=O)NCCCN3CCOCC3)sc21	-134.0*
Cc1ccc(OCc2cc(C(=O)NCC(C)(C)N3CCOCC3)no2)cc1C	-121.8*
CCc1ccccc1NC(=S)N1N=CCC1c1ccccc1 (stereo unspecified)	-71.0*
O=C(Cc1ccc(Cl)cc1)Nc1ccc(Br)cc1	-67.3*
Fc1cccc(Cl)c1Cn1nnc(-c2ccc3c(c2)OCO3)n1	-96.9*
CC(C)(C)c1cc(CCC(=O)NNC(=S)NC(=O)c2ccccc2)cc(C(C)(C)C)c1O	65.8
N/C(=N\OCc1ccc([N+](=O)[O-])cc1)c1ccccn1	112.1
Cc1ccccc1C(=O)N/N=C/c1cccc2ccccc12	-71.9*
CCOC(=O)COn1c(-c2cccc(Cl)c2)nc2ccc([N+](=O)[O-])cc21	-192.2*
C(=C\c1ccco1)/C1=NN(c2ccccc2)C(c2ccco2)C1 (stereo unspecified)	-209.6*
O=C(NC(=S)Nc1ccccn1)c1ccco1	-172.9*
O=C(Nc1ccc(Br)cc1)Nc1ccccc1Cl	-128.9*
CC(C)CCNC(=O)c1ccc(Cl)c(N)c1	-81.3*
